Screens as filed in PubChem.
Mcl-1 Bim block: human Bim-Mcl-1 interaction inhibition; Q07820; Bead-based flow cytometry, Bim peptide-Mcl-1 binding; inhibition, % at 10 µM; 190,000 compounds, 0.1% hits; in the data active = inhibition above about 40%;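 also: 0% = no compound tracer wells and 100% = peptide blocker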
14-3-3 Bad inh: disrupts binding of bovine 14-3-3 zeta to phospho-Bad peptide; P63103; inhibition, % at 21.7 µM; AID 781; 220,000 compounds, 0.71% hits; TR-FRET 14-3-3zeta/Dy647-pBad peptide displacement, 1 h;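 active = inhibition above about 70%, limit read from the data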;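 also: 0% = full 14-3-3 plus peptide FRET controls and 100% = background without 14-3-3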
Target sequence (P63103 whole entry, looked up): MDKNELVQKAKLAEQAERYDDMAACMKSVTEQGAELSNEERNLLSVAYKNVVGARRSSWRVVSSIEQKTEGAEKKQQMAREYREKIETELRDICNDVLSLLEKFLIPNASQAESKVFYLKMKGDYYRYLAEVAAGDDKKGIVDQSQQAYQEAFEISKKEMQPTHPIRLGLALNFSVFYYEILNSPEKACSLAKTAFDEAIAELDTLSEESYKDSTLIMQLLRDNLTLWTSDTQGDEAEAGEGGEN
p47phox inh: blocks human p47phox regulatory protein of NADPH oxidases | AID 1274 | 220,000 compounds, 0.53% hits | p47phox/p22phox peptide binding, fluorescence polarization, 2 h | inhibition, % at 24.7 µM;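 active = inhibition above about 30%, limit read from the data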;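 also: 0% = p47phox with labelled peptide and 100% = labelled peptide alone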
Mcl1 Noxa PPI: disrupts binding of human Mcl-1 to Noxa peptide | Q07820 | inhibition, % at 21.7 µM | AID 1022 | 220,000 compounds, 1.5% hits | TR-FRET Mcl-1/Noxa peptide binding, 2 h;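 active = compounds that cut the protein-peptide binding signal by more than 50% relative to plate controls in a single-dose test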;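 also: His-tagged Mcl-1 with rhodamine Noxa BH3 peptide and terbium anti-His antibody; 0% = Mcl-1 plus Noxa peptide wells and 100% = peptide-only wells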
Mcl1-Bid inh: disrupts binding of human Mcl-1 to Bid peptide; TR-FRET Mcl-1/Bid-Dy647 peptide binding, 1536-well; inhibition, % at 21.7 µM; 220,000 compounds, 0.97% hits; AID 1021;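 active = compounds that cut the binding signal by more than half at the single screening dose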;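 also: His-tagged Mcl-1 with europium anti-His antibody binding Bid BH3 peptide; 0% = Mcl-1 plus peptide wells and 100% = peptide-only wells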
Starred values were filed as active, the others as inactive; [ ] = remark or other dose. The list is not random: actives were taken first. Their share in the collection is about 3.1%.

`O=C(CN1CCN(Cc2ccccc2Cl)C1=O)NCc1ccccn1` gave 14-3-3 Bad inh -4.0, p47phox inh 5.6, Mcl1 Noxa PPI -11.4 and Mcl1-Bid inh -35.7.
CCOC(=O)c1c(NC(=O)CN(C)C)sc(C(=O)N(CC)CC)c1C was read as Mcl-1 Bim block -6.0, 14-3-3 Bad inh 32.1, p47phox inh -17.4, Mcl1 Noxa PPI -0.1 and Mcl1-Bid inh 70.3*.
For O=C(/C=C/Nc1ccc([N+](=O)[O-])cc1)c1ccc(Br)cc1 the results were Mcl-1 Bim block 0.0, 14-3-3 Bad inh 24.6, p47phox inh 2.9, Mcl1 Noxa PPI 53.1* and Mcl1-Bid inh 14.6.
COC(=O)N/N=C\c1cccc(OC(=O)c2cccs2)c1 was read as Mcl-1 Bim block 0.0, 14-3-3 Bad inh -14.4, p47phox inh 0.7, Mcl1 Noxa PPI 12.5 and Mcl1-Bid inh -11.9.
Cc1cc(-c2nnc(CCC(=O)N3CCN(Cc4cccnc4)CC3)o2)c(C)o1 was read as Mcl-1 Bim block 0.0, 14-3-3 Bad inh -7.4, p47phox inh 133.4*, Mcl1 Noxa PPI 11.5 and Mcl1-Bid inh -35.1.
CCOC(=O)C1CCCN(S(=O)(=O)c2ccc(OC)cc2)C1 (stereo not drawn) was read as Mcl-1 Bim block -1.0, 14-3-3 Bad inh -7.6, p47phox inh -18.2, Mcl1 Noxa PPI -1.4 and Mcl1-Bid inh 11.4.
Screening CC[C@H]1OC(=O)[C@H](C)[C@@H](O[C@H]2C[C@@](C)(OC)[C@@H](O)[C@H](C)O2)[C@H](C)[C@@H](O[C@@H]2O[C@H](C)C[C@H](N(C)C)[C@H]2O)[C@](C)(OC)C[C@@H](C)C(=O)[C@H](C)[C@@H](O)[C@]1(C)O returned Mcl-1 Bim block -3.0, 14-3-3 Bad inh -3.1, p47phox inh -18.6, Mcl1 Noxa PPI -23.9 and Mcl1-Bid inh -5.0.
CCOCCCn1c(C)nc2c(c1=O)c1nc3ccccc3nc1n2CCC1=CCCCC1 was read as Mcl-1 Bim block -3.0, 14-3-3 Bad inh 27.1, p47phox inh -20.0, Mcl1 Noxa PPI 12.2 and Mcl1-Bid inh 65.9*.
Screening COc1ccc(C(=O)Nc2nc3cc4c(cc3s2)OCO4)c(OC)c1 returned 14-3-3 Bad inh 19.4, p47phox inh -4.5, Mcl1 Noxa PPI 51.6* and Mcl1-Bid inh 51.0*.
For Nc1c(O)ccc2c1C(=O)c1ccccc1C2=O the results were Mcl-1 Bim block 0.0, 14-3-3 Bad inh -52.2, p47phox inh 79.8*, Mcl1 Noxa PPI 77.5* and Mcl1-Bid inh -22.8.
For Cn1c(=O)c2c(nc(N/N=C/c3ccc(OC(=O)c4ccco4)cc3)n2Cc2ccccc2Cl)n(C)c1=O the results were Mcl-1 Bim block -6.0, 14-3-3 Bad inh 0.0, p47phox inh -10.2, Mcl1 Noxa PPI 14.0 and Mcl1-Bid inh -18.7.
Screening CCOc1cc(/C=N/N=C2/NC(=O)C(CC(=O)O)S2)ccc1OCc1ccc(Cl)cc1Cl (stereo not drawn) returned Mcl-1 Bim block 3.0, 14-3-3 Bad inh 55.4, p47phox inh -21.2, Mcl1 Noxa PPI 55.4* and Mcl1-Bid inh -56.2.
Screening COc1cccc(OC)c1OCCCCc1c(C)n[nH]c1C returned Mcl-1 Bim block 1.0, 14-3-3 Bad inh 11.2, p47phox inh -1.8, Mcl1 Noxa PPI 19.7 and Mcl1-Bid inh 16.2.
`O=C(O)C(O)Cc1c[nH]c2ccccc12` (stereo not drawn) gave Mcl-1 Bim block -3.0, 14-3-3 Bad inh 3.3, p47phox inh -2.4, Mcl1 Noxa PPI 24.9 and Mcl1-Bid inh 0.6.
CC(C)N=c1scc(-c2cccs2)n1/N=C/c1ccc(O)c(O)c1O was read as Mcl-1 Bim block -3.0, 14-3-3 Bad inh -19.8, p47phox inh -7.8, Mcl1 Noxa PPI 51.5* and Mcl1-Bid inh -94.0.
Screening CC(C)(C)NC(=O)C(c1cccs1)N(C(=O)c1csnn1)c1ccccc1F (stereo not drawn) returned Mcl-1 Bim block -3.0, 14-3-3 Bad inh -8.9, p47phox inh -7.0, Mcl1 Noxa PPI -20.0 and Mcl1-Bid inh -14.6.
Screening O=C(CNC(=O)c1ccc([N+](=O)[O-])cc1)N/N=C\c1ccc(OC(=O)c2ccccc2)cc1 returned Mcl-1 Bim block 19.0, 14-3-3 Bad inh 60.5, p47phox inh -6.2, Mcl1 Noxa PPI 41.7 and Mcl1-Bid inh 74.7*.
`CCN(CC)c1ccc(NC(=O)CCNC(=O)c2ccco2)cc1` gave Mcl-1 Bim block -1.0, 14-3-3 Bad inh -19.8, p47phox inh -3.5, Mcl1 Noxa PPI 79.3* and Mcl1-Bid inh -73.8.
For COc1ccc(OC)c(NC(=O)CN2C(=O)NC3(CCOc4ccccc43)C2=O)c1 (stereo not drawn) the results were Mcl-1 Bim block 0.0, 14-3-3 Bad inh -4.9, p47phox inh -8.5, Mcl1 Noxa PPI -5.7 and Mcl1-Bid inh -8.3.
`O=C1OC(c2ccccc2)=C/C1=C/N1CCCCC1` gave Mcl-1 Bim block 0.0, 14-3-3 Bad inh -11.1, p47phox inh -24.0, Mcl1 Noxa PPI 13.9 and Mcl1-Bid inh 85.7*.
Screening COc1ccc(NC(=O)c2cc3c(=O)n(C)c4ccccc4c3s2)cc1OC returned Mcl-1 Bim block -3.0, 14-3-3 Bad inh 5.7, p47phox inh 13.7, Mcl1 Noxa PPI 40.6 and Mcl1-Bid inh 55.3*.
